aGal spleen mod = alpha-galactosidase A (human) modulation. P06280. human spleen homogenate, 4MU-alpha-Gal fluorescence, 40 min. Potency, µM (doses to about 80 µM), most hits filed as inhibitors. hit rate 0.008% among 240,000. AID 2107
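Spleen homogenate 1 ug + cpd (titration) + 4-MU-alpha-D-galactopyranoside 1 mM; 37C 40 min; 50 mM citrate/phosphate pH 5.0, 0.01% Tween-20; stop pH 10; fluorescence 365/440; AC50 via Hill.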
GLA inh pH 4.5 = alpha-galactosidase A (human) inhibition, pH 4.5; P06280; purified enzyme, 4-MU-alpha-Gal fluorescence, pH 4.5; activity change, negative = inhibition, % at 105 µM; 230,000 tested, under 10 active
PNC inhibitor = blocks assembly of the perinucleolar compartment; PC3M PTB-GFP, PNC prevalence imaging, 16 h; active compounds read low; activity change (PNC), negative = inhibition, % at 10 µM; hit rate 3.1% among 140,000;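 active means readout at or below -70, meaning at least 70% loss of cells showing the perinucleolar compartment, a nuclear body marking cancer cells; inconclusive means readout between -30 and a set limit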
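Read-out is percentage of cells bearing a perinucleolar compartment, from automated 20x imaging of fixed, Hoechst-stained PC3M PTB-GFP cells. Cells were seeded 4 h, then exposed 16 h to compound (23 nl of library stock) in duplicate plates.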
12-hLO inh = blocks human 12-lipoxygenase activity. P18054. purified 12-hLO, xylenol orange hydroperoxide absorbance. Potency, µM (highest dose often 57.1 µM), actives largely listed as inhibitors. hit rate 0.12% among 150,000. AID 1452; further: nearly all actives have a fitted effect of over 55% in size
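Hydroperoxide formation by human 12-lipoxygenase from 40 uM arachidonic acid was followed colorimetrically via ferric-xylenol orange complex, using the 573/405 nm absorbance ratio. Enzyme concentration was 150 nM, with 30 min reaction at room temperature.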
HPGD inh = HPGD (human) dehydrogenase inhibition | P15428 | hit rate 4.3% among 150,000 | purified HPGD, NADH fluorescence kinetic, PGE2 substrate | Potency, µM, most hits filed as inhibitors; active means well fitted inhibition curve with a large enough effect, not every such curve was filed as active; inconclusive means small, poorly fitted or top-dose-only effect, or another doubt; inactive means no such curve, though single readings can be large or run the other way
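NADH formation kinetics: reaction with 30 uM PGE2 and 1 mM NAD+ (final), 20 nM enzyme, Tris-HCl pH 8 with Tween 20, after 15 min compound preincubation at room temperature. Fluorescence change, last versus first of five reads.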
ALDH1A1 block = blocks purified human ALDH1A1 activity; P00352; Purified ALDH1A1, NADH fluorescence, propionaldehyde substrate; Potency, µM (series often up to 75.3 µM), usual class: inhibitors; hit rate 7.3% among 220,000; active means well fitted inhibition curve with a large enough effect, not every such curve was filed as active; inconclusive means small, poorly fitted or top-dose-only effect, or another doubt; inactive means no such curve, though single readings can be large or run the other way
Target sequence (P00352 whole entry, looked up): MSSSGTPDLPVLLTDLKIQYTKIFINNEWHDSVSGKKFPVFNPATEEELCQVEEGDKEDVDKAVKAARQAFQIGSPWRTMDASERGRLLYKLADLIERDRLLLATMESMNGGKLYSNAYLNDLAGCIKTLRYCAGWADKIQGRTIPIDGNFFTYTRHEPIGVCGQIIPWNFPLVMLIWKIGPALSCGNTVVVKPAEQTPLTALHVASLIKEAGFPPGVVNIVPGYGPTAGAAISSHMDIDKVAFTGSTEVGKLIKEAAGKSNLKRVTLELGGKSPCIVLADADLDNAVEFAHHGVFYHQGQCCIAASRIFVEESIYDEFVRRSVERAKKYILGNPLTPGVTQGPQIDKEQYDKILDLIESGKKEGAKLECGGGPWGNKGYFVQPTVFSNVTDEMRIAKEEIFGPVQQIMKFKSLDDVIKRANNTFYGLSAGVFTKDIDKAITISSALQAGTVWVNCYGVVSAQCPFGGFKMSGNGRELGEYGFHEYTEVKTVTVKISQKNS
Hits are given with their value; – = inactive; ? = inconclusive; · = no result shown; [ ] = another dose, or the depositor's remark. Hits are enriched below; roughly 10% of the tested compounds scored in any of these assays. Unless noted, the call rests on the fitted dose curve; in most records, active means well fitted curve in the direction sought with a large enough effect; inconclusive means small, poorly fitted or top-dose-only effect, or another doubt; inactive means no such curve, though single readings can be large; an effect the other way counts as inactive or inconclusive.

SMILES	aGal spleen mod	GLA inh pH 4.5	PNC inhibitor	12-hLO inh	HPGD inh	ALDH1A1 block
CC(C)(C)C1CCC2(CC1)C(C#N)=C(SCC(=O)Nc1ccccc1)NC(=O)C2C#N (stereo not drawn)	–	–	–	–	?	8.9µM
C=CCNC(=O)c1ccc(OC2CCN(S(=O)(=O)N(C)C)CC2)cc1	–	–	·	·	·	–
COc1ccc(S(=O)(=O)/N=C2/NC(=O)/C(=C\c3ccco3)S2)cc1	–	–	–	?	28µM	18µM
O=c1[nH]c2cc3c(cc2cc1CN(Cc1ccc2c(c1)OCO2)Cc1nnnn1CC1CCCO1)OCO3 (stereo not drawn)	–	–	–	–	?	?
O=C(Nc1ccccc1)c1c2c(nc3ccccc13)CCCC2	–	–	·	·	·	–
CCOC(=O)c1c(/N=C/c2cccc([N+](=O)[O-])c2O)sc(C)c1C	–	–	–	–	?	13µM
CCn1c(CN2CCN(Cc3ccc(C)cc3)C(CCO)C2)nc2ccccc21 (stereo not drawn)	–	–	·	·	·	–
Cc1ccccc1C(=O)NNC1CC(=O)N(c2ccc3c(c2)OCCO3)C1=O (stereo not drawn)	–	–	–	–	–	–
O=C(CSCc1ccccc1Cl)N/N=C/c1ccco1	–	–	·	·	·	25µM
CCN(CC(=O)N1CCCCCC1)S(=O)(=O)c1ccc(Cl)cc1	–	–	–	–	–	–
N#CCc1c(C#N)c(N)nc(N2CCCC(O)C2)c1C#N (stereo not drawn)	–	–	·	·	·	3.55µM
O=C(O)C=C1CCN(c2ncc(C(F)(F)F)cc2Cl)CC1	–	–	–	–	–	–
CCOc1ncccc1C(=O)Nc1cccc(-c2nnc3n2CCCCC3)c1	–	–	·	·	·	–
CCc1cccc(C)c1NC(=S)NCc1cccn1C	–	–	–	–	–	14µM
CCOC(=O)c1c(/N=C/N(C)C)sc(/C=N/Nc2ccccc2)c1-c1ccccc1	–	–	?	–	–	25.1µM
COc1ccc(/C=C(\C#N)C(=O)OCC(=O)Nc2ccc(C(C)(C)C)cc2)cc1	–	–	–	–	?	22µM
O=C(/C=C/Sc1ccccc1)c1ccccc1	–	·	?	–	?	7.94µM
COc1cccc(Cn2c(=O)c(-c3ccccc3)nc3cnc(N4CCNCC4)nc32)c1	–	·	·	·	·	?
COC(=O)NC(c1ccccc1)C(C(=O)OC)C(=O)OC (stereo not drawn)	–[17.5 µM]	·	·	·	·	–[13.5 µM]
O=C(/C=C/c1ccccc1)N/C(=C\c1ccco1)C(=O)NCCO	–	–	–	–	–	–
N#Cc1cccc(-c2nc(Nc3ccncc3)c3ccccc3n2)c1	–	–	·	–	?	–
Cc1cc(C)nc(SCc2ccc(C(=O)N/N=C3\CCCC(=O)C3)cc2)n1	–	–	·	·	·	8.9µM
CC1(C)CC2CC(C)(CN2C(=O)COC(=O)Cn2[nH]c(=O)c3ccccc3c2=O)C1 (stereo not drawn)	–	–	-88.0	–	–	–
N=c1oc2ccc3ccccc3c2cc1-c1nnc2n1CCCCC2	?	?	-114	–	?	?
Cc1ccc(NC(=O)/C=C\C(=O)NCC(=O)O)cc1	–	–	·	·	·	28µM
SMILES	aGal spleen mod	GLA inh pH 4.5	PNC inhibitor	12-hLO inh	HPGD inh	ALDH1A1 block
O=C(CC1SC(=NCc2ccccc2)NC1=O)Nc1ccccc1 (stereo not drawn)	–	–	–	–	–	–
O=C(c1ccccc1)N1CCN(S(=O)(=O)N2CCCCC2)CC1	–	–	?	–	–	–
Cc1ccc(NC(=O)CN(C)CC(=O)Nc2ccccc2-c2ccccc2)cc1	–	–	·	·	·	14µM
C=CCNC1=C2C[C@@H](C)C[C@H](OC)[C@H](O)[C@@H](C)/C=C(\C)[C@H](OC(N)=O)[C@@H](OC)/C=C/C=C(\C)C(=O)NC(=CC1=O)C2=O	–[17.5 µM]	–	·	–[0.00818 µM]	–	–[13.5 µM]
CCCCS(=O)(=O)c1sc2nc(C)cc(C)c2c1N	–	–	–	–	2.8µM	–
CCOC(=O)Cn1c(S(=O)(=O)Cc2ccccc2Cl)nc(-c2ccccc2)c1-c1ccccc1	–	–	-84	–	–	–
COc1ccc(-c2noc(CCC(=O)NC3CCCCC3)n2)cc1OC	–	–	–	–	35.5µM	–
CN(C)CCCO[C@H]1[C@H]([C@H](O)CO)O[C@H]2OC(C)(C)O[C@@H]21	·	·	·	–	·	·
Cc1cccc2sc(NC(=O)CN3C(=O)c4ccccc4C3=O)nc12	–	–	?	–	–	–
Cc1cc(OCC(=O)N(C)C)c2c(-c3ccccc3)cc(=O)oc2c1	–	–	–	–	–	?
COC(=O)c1cc(NC(=O)c2c(Cl)cnn2C)cc(C(=O)OC)c1	–	–	-100.8	–	–	–
CCOC(=O)C1(CC)Oc2ccccc2C(c2ccc(OC)cc2)=C1C(=O)OC (stereo not drawn)	–	–	·	–[0.00818 µM]	–	–
CC(C)CNS(=O)(=O)c1ccc(CCC(=O)NCc2ccco2)cc1	–	–	–	–	–	2µM
O=C(/C=C/N1CCOCC1)c1ccc(-c2ccccc2)cc1	–	–	–	?	28µM	?
COc1ccc(-n2nnnc2SCC(=O)c2ccc(O)c(O)c2)cc1	–	–	–	?	25µM	–
CC(=O)c1ccc(-c2c(C)cc3oc(=O)cc(-c4ccccc4)c3c2C)cc1	–	–	·	–[0.00818 µM]	?	–
CCS(=O)(=O)c1nc(S(=O)(=O)c2ccc(Cl)cc2)c(NCc2ccccn2)s1	–	–	·	·	·	13µM
O=C(/C=C/c1ccc(Cl)cc1Cl)NCCSc1ccccc1	–	–	–	–	–	–
COC(=O)C1=C(C)N(CCc2ccc(OC)c(OC)c2)C(=O)/C1=C\c1ccc(O)cc1	–	–	-116.4	–	–	25.1µM
CCN1CCN(CCOc2cccc(Cl)c2Cl)CC1	–	–	·	·	·	8.9µM
CCc1cccc2c1NC(=O)C2(O)CC(=O)c1cccs1 (stereo not drawn)	–	–	·	·	·	14.1µM
O=C1C2C3C=CC(C2C(=O)N1C1CCCCC1)C1C2C(=O)N(C4CCCCC4)C(=O)C2C31 (stereo not drawn)	–	–	–	–	–	1.41µM
Cc1cc(O)c(C=O)c2c1C(=O)Oc1c(COC(=O)/C=C/C(=O)O)c(O)c(C(=O)O)c(C)c1O2	–	–	·	?	1.4µM	4.5µM
Oc1ccc(-c2cn3c(n2)SCC3)cc1	–	–	–	–	–	–
O=C(O)CC(C(=O)O)N1C(=O)/C(=C/c2ccc(-c3nc4ccccc4s3)o2)SC1=S (stereo not drawn)	–	–	?	–	25µM	10µM
SMILES	aGal spleen mod	GLA inh pH 4.5	PNC inhibitor	12-hLO inh	HPGD inh	ALDH1A1 block
CCOC(=O)c1cc(CC)sc1/N=C/C1=C(O)CC(C)(C)CC1=O	–	–	–	–	–	11µM
CCOC(=O)COc1cc(-n2c(=S)[nH]c3cc(OC)c(OC)cc3c2=O)c(Cl)cc1Cl	–	–	·	·	·	–
O=S(=O)(c1ccc(NC(=S)Nc2ccc3c(c2)OCO3)cc1)N1CCOCC1	–	–	–	–	?	22µM
CC[C@]1(c2ncc[nH]2)Cc2ccccc2O1	–	–	·	–	–	–
CCOC(=O)/C(=C/C=C1\Sc2ccccc2N1CC)C(C)=O	–	–	–	–	28µM	13µM
Cc1cc(C(=O)N/N=C/c2ccncc2)c(C)o1	–	–	·	·	·	·
